The values below come from article PMC7862700, “An all-to-all approach to the identification of sequence-specific readers for epigenetic DNA modifications on cytosine”.

Assay in all cases: DAPPL (digital affinity profiling via proximity ligation, sequencing); 10 mM Tris-HCl pH 7.5, 50 mM NaCl, 1 mM DTT, 4% glycerol, room temperature, 30 min; GST-TFs on glutathione beads, 16-mer random dsDNA library, 0.1% formaldehyde crosslink after washing; high values mean tight binding
What all share (settings): protein: recombinant; tags: N-terminal GST; dsDNA, one strand shown

For one experiment, the target named is T1, FLI1 (Homo sapiens, UniProt Q01543 1-452).
T1 sequence: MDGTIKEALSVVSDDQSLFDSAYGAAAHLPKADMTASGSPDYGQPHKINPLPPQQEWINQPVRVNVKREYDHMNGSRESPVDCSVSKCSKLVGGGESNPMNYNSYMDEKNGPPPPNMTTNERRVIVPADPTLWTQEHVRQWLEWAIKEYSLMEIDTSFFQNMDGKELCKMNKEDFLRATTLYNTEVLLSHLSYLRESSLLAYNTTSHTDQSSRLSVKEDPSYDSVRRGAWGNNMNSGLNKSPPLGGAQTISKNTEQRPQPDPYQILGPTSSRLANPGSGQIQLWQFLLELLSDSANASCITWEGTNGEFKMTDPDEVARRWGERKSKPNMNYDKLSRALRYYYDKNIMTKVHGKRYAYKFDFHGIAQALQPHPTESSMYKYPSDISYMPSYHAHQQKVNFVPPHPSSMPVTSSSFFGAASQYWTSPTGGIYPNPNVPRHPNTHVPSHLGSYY
The procedure, abridged: (§1)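 Binding signal is defined as a hexamer's read frequency for one factor over its frequency for the tag-only sample. To obtain reads, GST-fused human transcription factors were expressed in yeast, captured on glutathione beads, barcoded with DNA and pooled with that sample. Pools met 200 nmole of a 16-mer random double-stranded DNA library in Tris/NaCl/DTT/glycerol buffer for 30 min at room temperature before washing, 0.1% formaldehyde crosslinking, proximity ligation (BsaI/T4 ligase, 1 h, 37 °C), PCR and Illumina NextSeq500 sequencing.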

The next experiment has as its target T2, ELK1 (Homo sapiens, UniProt P19419 1-428).
T2 sequence: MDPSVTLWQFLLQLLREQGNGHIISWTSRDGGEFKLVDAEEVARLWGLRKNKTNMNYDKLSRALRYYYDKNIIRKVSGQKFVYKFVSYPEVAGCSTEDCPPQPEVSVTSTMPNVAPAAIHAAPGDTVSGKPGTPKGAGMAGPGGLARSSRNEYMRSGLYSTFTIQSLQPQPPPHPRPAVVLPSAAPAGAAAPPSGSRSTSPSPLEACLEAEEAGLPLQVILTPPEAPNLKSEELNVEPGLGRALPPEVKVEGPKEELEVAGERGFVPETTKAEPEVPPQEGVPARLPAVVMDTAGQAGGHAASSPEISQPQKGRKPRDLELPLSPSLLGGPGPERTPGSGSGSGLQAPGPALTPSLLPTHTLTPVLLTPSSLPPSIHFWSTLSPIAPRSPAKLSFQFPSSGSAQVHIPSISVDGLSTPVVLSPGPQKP
In short, it runs like this: as §1

The next experiment deals with T3, GABPA (Homo sapiens, UniProt Q06546 1-454).
T3 sequence: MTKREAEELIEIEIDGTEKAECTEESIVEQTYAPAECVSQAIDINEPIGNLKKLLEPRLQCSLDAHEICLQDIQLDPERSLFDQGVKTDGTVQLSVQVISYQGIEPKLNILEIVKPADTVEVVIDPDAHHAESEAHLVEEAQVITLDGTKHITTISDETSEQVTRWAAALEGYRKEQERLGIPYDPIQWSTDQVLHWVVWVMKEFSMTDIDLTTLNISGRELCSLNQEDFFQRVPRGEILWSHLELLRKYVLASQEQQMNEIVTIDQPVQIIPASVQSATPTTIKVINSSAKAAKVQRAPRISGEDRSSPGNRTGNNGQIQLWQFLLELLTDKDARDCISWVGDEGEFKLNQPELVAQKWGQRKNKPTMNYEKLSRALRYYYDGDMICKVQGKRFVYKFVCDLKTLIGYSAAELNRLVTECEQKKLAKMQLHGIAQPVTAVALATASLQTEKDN
In short, it runs like this:
as §1

The next experiment deals with T4, ERG (Homo sapiens, UniProt P11308 1-479).
T4 sequence: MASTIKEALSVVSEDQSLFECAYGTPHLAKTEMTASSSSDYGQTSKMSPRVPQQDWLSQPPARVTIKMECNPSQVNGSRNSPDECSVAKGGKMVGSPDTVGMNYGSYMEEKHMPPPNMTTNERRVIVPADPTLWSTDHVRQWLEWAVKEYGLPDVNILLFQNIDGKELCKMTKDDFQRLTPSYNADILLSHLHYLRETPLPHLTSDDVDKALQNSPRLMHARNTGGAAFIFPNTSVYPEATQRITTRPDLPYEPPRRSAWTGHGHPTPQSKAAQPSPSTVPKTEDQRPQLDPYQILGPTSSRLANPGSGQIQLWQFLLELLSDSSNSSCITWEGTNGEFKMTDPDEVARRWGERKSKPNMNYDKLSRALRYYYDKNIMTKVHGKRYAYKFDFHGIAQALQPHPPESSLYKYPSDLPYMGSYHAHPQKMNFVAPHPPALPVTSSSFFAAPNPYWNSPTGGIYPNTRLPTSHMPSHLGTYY
The procedure, abridged:
as §1

For another experiment, the target named is ELF1 (Homo sapiens, UniProt P32519 1-619). The procedure, abridged: as §1
ELF1, sequence (P32519 whole entry): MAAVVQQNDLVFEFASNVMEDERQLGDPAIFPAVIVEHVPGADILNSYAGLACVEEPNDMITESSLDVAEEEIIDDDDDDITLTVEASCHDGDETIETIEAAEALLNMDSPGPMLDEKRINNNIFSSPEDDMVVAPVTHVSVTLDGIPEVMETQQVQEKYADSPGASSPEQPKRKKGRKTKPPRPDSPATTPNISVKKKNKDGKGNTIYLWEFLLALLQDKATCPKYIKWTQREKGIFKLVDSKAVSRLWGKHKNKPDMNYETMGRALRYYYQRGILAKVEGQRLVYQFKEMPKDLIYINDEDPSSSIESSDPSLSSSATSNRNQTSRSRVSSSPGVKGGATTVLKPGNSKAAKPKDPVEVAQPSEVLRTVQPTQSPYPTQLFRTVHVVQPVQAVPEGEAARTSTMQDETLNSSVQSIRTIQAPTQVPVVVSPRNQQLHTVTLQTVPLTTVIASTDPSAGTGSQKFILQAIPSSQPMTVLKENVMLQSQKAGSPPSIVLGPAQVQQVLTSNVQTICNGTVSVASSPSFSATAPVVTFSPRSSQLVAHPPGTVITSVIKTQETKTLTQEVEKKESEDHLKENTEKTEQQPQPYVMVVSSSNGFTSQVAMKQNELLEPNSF
In the next experiment the target is T5, EHF (Homo sapiens, UniProt Q9NZC4 1-300).
T5 sequence: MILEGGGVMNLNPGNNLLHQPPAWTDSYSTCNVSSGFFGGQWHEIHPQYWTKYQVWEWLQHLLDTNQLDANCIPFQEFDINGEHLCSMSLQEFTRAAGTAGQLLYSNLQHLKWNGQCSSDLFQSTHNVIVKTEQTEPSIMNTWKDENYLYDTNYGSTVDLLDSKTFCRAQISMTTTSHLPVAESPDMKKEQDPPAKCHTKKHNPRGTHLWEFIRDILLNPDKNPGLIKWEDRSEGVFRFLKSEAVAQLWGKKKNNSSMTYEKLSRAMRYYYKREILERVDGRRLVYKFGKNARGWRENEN
In short, it runs like this: as §1

The next experiment has as its target SPI1 (Homo sapiens, UniProt P17947 1-270). In short, it runs like this:
as §1

The next experiment concerns the target SPIB (Homo sapiens, UniProt Q01892 1-262). In short, it runs like this: as §1
In a further experiment the target is T6, ELK3 (Homo sapiens, UniProt P41970 1-407).
T6 sequence: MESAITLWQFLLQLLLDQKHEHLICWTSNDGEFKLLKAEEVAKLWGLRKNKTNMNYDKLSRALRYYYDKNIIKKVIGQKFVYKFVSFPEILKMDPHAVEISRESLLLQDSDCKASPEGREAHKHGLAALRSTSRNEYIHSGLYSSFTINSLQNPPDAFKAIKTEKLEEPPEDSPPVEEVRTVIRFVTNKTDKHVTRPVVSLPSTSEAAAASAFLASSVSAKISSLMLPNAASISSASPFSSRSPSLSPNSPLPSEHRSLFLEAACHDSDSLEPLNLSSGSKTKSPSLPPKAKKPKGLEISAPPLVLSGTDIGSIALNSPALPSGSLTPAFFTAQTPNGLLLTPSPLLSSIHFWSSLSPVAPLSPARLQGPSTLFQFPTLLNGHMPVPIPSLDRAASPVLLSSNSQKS
The procedure, abridged: as §1

In the next experiment the target is T7, FEV (Homo sapiens, UniProt Q99581 1-238).
T7 sequence: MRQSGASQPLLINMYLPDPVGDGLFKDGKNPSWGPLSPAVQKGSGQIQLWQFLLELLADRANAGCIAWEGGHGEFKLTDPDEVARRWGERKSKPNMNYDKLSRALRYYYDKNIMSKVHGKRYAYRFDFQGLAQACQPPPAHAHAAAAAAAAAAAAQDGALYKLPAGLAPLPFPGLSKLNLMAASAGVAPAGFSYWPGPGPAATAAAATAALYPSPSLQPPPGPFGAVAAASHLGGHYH
In short, it runs like this:
as §1

In the next experiment the target is ETV5 (Homo sapiens, UniProt P41161 1-510). In short, it runs like this:
as §1

A further experiment concerns the target T8, SPIC (Homo sapiens, UniProt Q8N5J4 1-248).
T8 sequence: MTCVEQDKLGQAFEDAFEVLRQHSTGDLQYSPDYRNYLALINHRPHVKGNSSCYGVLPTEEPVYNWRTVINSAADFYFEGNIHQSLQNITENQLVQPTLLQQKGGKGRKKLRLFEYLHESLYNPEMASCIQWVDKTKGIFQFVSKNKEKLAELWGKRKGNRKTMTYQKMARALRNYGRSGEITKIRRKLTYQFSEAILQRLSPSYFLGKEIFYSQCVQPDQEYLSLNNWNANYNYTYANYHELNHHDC
The procedure, abridged: as §1

The target of another experiment is ELF4 (Homo sapiens, UniProt Q99607 1-663). In short, it runs like this:
as §1

Another experiment addresses T9, ELK4 (Homo sapiens, UniProt P28324-2 1-405).
T9 sequence: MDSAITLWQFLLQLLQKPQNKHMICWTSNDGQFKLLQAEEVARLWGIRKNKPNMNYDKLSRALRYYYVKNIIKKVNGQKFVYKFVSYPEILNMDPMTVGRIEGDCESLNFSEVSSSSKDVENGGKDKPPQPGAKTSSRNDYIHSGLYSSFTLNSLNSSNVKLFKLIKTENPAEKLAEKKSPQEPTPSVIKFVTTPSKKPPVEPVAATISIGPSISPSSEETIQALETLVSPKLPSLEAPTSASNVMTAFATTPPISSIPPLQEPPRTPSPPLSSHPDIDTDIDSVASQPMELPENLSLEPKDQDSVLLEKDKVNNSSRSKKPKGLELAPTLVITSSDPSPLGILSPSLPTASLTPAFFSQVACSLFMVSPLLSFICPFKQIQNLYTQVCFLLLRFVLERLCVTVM
The procedure, abridged: as §1

The next experiment has as its target T10, ETV2 (Homo sapiens, UniProt O00321 1-342).
T10 sequence: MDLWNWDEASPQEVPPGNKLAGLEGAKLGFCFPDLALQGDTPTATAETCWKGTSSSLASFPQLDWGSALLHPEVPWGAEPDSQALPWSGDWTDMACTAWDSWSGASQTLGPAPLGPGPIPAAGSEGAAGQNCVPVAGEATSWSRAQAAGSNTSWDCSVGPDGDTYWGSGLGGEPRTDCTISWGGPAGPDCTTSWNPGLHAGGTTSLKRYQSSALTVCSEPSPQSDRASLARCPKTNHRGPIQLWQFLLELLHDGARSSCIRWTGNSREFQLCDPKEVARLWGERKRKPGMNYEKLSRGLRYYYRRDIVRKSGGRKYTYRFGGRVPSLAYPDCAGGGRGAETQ
In short, it runs like this: as §1

The target in another experiment is T11, ELF3 (Homo sapiens, UniProt P78545 1-371).
T11 sequence: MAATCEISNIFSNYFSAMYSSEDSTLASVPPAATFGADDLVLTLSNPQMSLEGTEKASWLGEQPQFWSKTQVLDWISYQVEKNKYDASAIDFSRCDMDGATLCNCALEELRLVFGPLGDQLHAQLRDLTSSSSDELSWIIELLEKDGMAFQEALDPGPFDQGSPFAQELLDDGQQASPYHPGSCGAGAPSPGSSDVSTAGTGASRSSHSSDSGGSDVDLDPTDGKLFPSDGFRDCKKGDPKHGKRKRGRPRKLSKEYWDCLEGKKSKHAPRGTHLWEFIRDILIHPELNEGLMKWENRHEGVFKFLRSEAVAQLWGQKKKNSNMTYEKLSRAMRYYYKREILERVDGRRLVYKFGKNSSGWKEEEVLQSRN
In short, it runs like this:
as §1

For a further experiment, the target named is ETV1 (Homo sapiens, UniProt P50549 1-477). The procedure, abridged: as §1
ETV1, sequence (P50549 whole entry): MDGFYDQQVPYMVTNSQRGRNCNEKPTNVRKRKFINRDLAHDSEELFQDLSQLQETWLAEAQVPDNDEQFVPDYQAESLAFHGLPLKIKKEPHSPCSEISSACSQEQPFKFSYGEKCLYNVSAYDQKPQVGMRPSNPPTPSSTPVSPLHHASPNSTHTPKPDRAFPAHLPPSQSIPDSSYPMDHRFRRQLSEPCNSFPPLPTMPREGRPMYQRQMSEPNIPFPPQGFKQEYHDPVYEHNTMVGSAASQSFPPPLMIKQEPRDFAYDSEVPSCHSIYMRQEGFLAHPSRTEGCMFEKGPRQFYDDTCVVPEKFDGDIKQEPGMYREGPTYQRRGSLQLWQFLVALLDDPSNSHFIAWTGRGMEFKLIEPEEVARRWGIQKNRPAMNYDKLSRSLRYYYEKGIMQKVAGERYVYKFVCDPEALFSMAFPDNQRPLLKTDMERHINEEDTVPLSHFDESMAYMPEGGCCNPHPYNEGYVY

ETV5, sequence (P41161 whole entry): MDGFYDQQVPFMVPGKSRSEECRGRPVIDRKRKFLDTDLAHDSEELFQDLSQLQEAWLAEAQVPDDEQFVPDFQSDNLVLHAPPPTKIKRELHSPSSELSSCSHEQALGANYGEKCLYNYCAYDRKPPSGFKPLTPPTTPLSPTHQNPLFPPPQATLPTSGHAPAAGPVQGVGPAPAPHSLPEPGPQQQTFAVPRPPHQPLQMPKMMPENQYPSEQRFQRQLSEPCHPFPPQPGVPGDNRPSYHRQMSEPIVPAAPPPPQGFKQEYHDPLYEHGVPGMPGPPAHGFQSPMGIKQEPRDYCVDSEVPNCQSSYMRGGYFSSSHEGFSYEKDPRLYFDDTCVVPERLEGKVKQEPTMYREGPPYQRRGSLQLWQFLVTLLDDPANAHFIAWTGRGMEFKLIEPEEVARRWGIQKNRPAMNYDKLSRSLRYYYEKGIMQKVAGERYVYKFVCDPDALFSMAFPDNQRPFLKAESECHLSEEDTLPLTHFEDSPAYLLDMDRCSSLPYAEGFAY
SPIB, sequence (Q01892 whole entry): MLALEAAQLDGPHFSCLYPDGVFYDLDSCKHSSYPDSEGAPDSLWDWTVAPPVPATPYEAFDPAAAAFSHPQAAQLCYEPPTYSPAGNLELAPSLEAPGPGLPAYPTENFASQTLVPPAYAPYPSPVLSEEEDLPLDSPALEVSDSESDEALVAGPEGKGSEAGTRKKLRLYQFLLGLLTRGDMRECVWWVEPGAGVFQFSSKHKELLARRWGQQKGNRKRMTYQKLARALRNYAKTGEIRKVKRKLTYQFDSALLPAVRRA
ELF4, sequence (Q99607 whole entry): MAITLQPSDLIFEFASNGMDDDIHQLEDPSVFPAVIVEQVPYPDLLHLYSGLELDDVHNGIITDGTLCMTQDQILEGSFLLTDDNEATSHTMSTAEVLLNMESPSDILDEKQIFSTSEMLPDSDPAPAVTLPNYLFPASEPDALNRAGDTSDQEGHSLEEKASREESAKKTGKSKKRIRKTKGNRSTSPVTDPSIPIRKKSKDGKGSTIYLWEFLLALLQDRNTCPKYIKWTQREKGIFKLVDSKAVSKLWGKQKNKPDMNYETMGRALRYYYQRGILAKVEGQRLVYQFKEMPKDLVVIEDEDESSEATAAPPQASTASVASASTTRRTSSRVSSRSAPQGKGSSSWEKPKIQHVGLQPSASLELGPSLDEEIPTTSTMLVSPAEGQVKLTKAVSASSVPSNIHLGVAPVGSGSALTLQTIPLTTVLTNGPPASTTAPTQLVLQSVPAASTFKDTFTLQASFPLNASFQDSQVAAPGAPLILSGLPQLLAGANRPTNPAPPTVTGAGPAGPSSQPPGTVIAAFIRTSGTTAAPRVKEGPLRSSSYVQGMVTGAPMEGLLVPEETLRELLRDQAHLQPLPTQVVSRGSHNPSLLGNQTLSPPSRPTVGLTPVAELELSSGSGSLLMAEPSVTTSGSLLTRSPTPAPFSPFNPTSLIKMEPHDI

For GATGTC, the binding signal was 1.25 fold enrichment (6-mer frequency, TF over GST control) with FLI1; 1.37 fold enrichment (6-mer frequency, TF over GST control) with ELK1; 1.24 fold enrichment (6-mer frequency, TF over GST control) in the experiment with GABPA; 1.41 fold enrichment (6-mer frequency, TF over GST control) with ERG; 1.22 fold enrichment (6-mer frequency, TF over GST control) with ELF1; 1.31 fold enrichment (6-mer frequency, TF over GST control) with EHF. For the same sequence, the binding signal in the experiment with SPI1 was 1.23 fold enrichment (6-mer frequency, TF over GST control); in the experiment with SPIB it was 1.37 fold enrichment (6-mer frequency, TF over GST control); with ELK3, 1.19 fold enrichment (6-mer frequency, TF over GST control); with FEV, 1.59 fold enrichment (6-mer frequency, TF over GST control); with ETV5, 1.37 fold enrichment (6-mer frequency, TF over GST control); in the experiment with SPIC, 1.23 fold enrichment (6-mer frequency, TF over GST control). In addition, the binding signal with ELF4 is 1.24 fold enrichment (6-mer frequency, TF over GST control); with ELK4 it was 1.15 fold enrichment (6-mer frequency, TF over GST control); with ETV2, 1.24 fold enrichment (6-mer frequency, TF over GST control); with ELF3, 1.25 fold enrichment (6-mer frequency, TF over GST control); with ETV1, 1.3 fold enrichment (6-mer frequency, TF over GST control).

As to GCCCTC, the binding signal with FLI1 was 1.12 fold enrichment (6-mer frequency, TF over GST control); with ELK1, 1.18 fold enrichment (6-mer frequency, TF over GST control); in the experiment with GABPA, 1.25 fold enrichment (6-mer frequency, TF over GST control); in the experiment with ERG it was 1.11 fold enrichment (6-mer frequency, TF over GST control); in the experiment with ELF1, 1.17 fold enrichment (6-mer frequency, TF over GST control); with EHF, 1.18 fold enrichment (6-mer frequency, TF over GST control). Also, the binding signal with SPI1 was 1.1 fold enrichment (6-mer frequency, TF over GST control); with SPIB, 1.18 fold enrichment (6-mer frequency, TF over GST control); with ELK3 it was 1.15 fold enrichment (6-mer frequency, TF over GST control); with FEV, 1.18 fold enrichment (6-mer frequency, TF over GST control); in the experiment with ETV5 it was 1.12 fold enrichment (6-mer frequency, TF over GST control); with SPIC it was 1.26 fold enrichment (6-mer frequency, TF over GST control). Besides, the binding signal in the experiment with ELF4 was 1.3 fold enrichment (6-mer frequency, TF over GST control); with ELK4 it was 1.1 fold enrichment (6-mer frequency, TF over GST control); with ETV2 it was 1.27 fold enrichment (6-mer frequency, TF over GST control); with ELF3 it was 1.18 fold enrichment (6-mer frequency, TF over GST control); in the experiment with ETV1 it was 1.18 fold enrichment (6-mer frequency, TF over GST control).
